The structures appear in SMILES notation. Records with an inconclusive call do not appear. The source made the active and inactive calls. Unless noted, the call rests on the fitted dose curve; in most records, active means well fitted curve in the direction sought with a large enough effect in the repeat runs; inconclusive means weak or mixed curves; inactive means no such curve, though single readings can be large; an effect the other way counts as inactive or inconclusive.

Assay [1] can be described thus: qHTS assay to identify aromatase inhibitors - cell viability counter screen (AID 743084).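 Further: cells stimulated with testosterone during compound exposure; nearly all actives have a fitted effect of over 55% in size.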
The target in assay [2] is Aryl hydrocarbon receptor (Homo sapiens) (UniProt P35869). As to the kind of experiment: qHTS assay to identify small molecule that activate the aryl hydrocarbon receptor (AhR) signaling pathway (AID 743085).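 Further: HG2L7.5c1 human HepG2 liver cells with stably integrated DRE-driven firefly reporter; series mostly up to about 70 µM; nearly all actives have a fitted effect of over 15% in size.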 The gist of the method: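 Steps: seed HepG2-AhR-luc cells; allow 5 h at 37C; pin-transfer test compound or vehicle; incubate 24 h at 37C; add viability dye (30 min, 37C) and read fluorescence; add luciferase substrate (30 min, RT) and read luminescence.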
Chain of Aryl hydrocarbon receptor (Homo sapiens) (P35869 whole entry, looked up): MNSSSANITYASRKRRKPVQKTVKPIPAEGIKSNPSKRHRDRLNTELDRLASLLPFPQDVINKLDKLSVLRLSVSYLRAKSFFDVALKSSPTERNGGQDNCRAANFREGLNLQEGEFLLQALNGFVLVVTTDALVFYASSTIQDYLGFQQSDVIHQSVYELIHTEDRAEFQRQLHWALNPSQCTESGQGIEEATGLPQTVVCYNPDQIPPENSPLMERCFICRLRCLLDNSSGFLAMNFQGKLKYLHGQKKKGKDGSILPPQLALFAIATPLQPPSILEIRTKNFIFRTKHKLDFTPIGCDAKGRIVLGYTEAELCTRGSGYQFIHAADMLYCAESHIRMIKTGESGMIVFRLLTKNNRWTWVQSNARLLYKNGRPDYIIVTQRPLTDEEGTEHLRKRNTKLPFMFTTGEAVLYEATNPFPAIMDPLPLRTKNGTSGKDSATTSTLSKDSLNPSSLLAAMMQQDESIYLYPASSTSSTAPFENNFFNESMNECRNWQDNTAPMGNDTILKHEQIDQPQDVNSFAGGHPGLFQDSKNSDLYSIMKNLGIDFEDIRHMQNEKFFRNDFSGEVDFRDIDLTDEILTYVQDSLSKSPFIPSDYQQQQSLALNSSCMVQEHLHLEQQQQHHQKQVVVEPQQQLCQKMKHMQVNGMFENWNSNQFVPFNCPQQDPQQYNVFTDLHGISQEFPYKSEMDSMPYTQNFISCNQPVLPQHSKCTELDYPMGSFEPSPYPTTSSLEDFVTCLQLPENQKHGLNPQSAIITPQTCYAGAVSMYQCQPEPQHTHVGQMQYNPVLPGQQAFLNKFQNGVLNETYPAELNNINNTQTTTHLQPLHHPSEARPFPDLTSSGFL
Background: Quantitative high-throughput screening tests each substance at several concentrations.

Assay [3] is described as follows: qHTS assay to identify small molecule that activate the aryl hydrocarbon receptor (AhR) signaling pathway - cell viability counter screen (AID 743086).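 Further: HepG2 liver cells carrying the AhR DRE luciferase reporter; series mostly up to about 70 µM; nearly all actives have a fitted effect of over 45% in size.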 Summed up: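 HepG2-AhR-luc (HG2L7.5c1) cells, 4000/well, were preincubated 5 h at 37C, exposed to compound in qHTS format for 24 hr at 37C, then given CellTiter-Fluor for 30 min; viability was read as fluorescence in the reporter wells.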

Assay [4] has as its target Peroxisome proliferator-activated receptor gamma (Homo sapiens) (UniProt P37231). As to the kind of experiment: qHTS assay to identify small molecule agonists of the peroxisome proliferator-activated receptor gamma (PPARg) signaling pathway (AID 743094; active means well fitted activation curve with a large enough effect in the signal ratio in the repeat runs, not every such curve was filed as active; the % refers to the signal ratio). Summed up:
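Agonist activity was taken from a beta-lactamase reporter (FRET substrate, 1 h at room temperature) in HEK293H cells carrying a PPARg UAS-bla construct. Compounds in DMSO were incubated 17 h at 37C after a 5 h cell pre-incubation.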

Assay [5] shares this target. As to the kind of experiment: qHTS assay to identify small molecule antagonists of the peroxisome proliferator-activated receptor gamma (PPARg) signaling pathway (AID 743191; calls by dose curve; further: nearly all actives have a fitted effect of over 30% in size; further: potency means the concentration at half of the fitted maximal effect). Summed up:
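GeneBLAzer PPARg UAS-bla HEK293H cells carrying a UAS-driven beta-lactamase reporter were plated at 3000 cells/well, preincubated 5 h at 37C, then given compound for 17 h at 37C; LiveBLAzer B/G FRET substrate was read after 1 h at room temperature.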

A short description of assay [6]: qHTS assay for small molecule agonists of the antioxidant response element (ARE) signaling pathway (AID 743202; active means well fitted activation curve with a large enough effect in the signal ratio in the repeat runs, not every such curve was filed as active; the % refers to the signal ratio; further: potency means the concentration at half of the fitted maximal effect). The gist of the method:
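Steps: seed ARE-bla HepG2 cells (2,000/well); incubate 5 h at 37 C; add compounds by pin tool; incubate 16 h at 37 C; add FRET substrate; read fluorescence after 2 h at RT.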

The nature of assay [7]: qHTS assay for small molecule agonists of the antioxidant response element (ARE) signaling pathway - cell viability counter screen (AID 743203; calls by dose curve; further: nearly all actives have a fitted effect of over 55% in size). The gist of the method:
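Viability counter screen: CellTiter-Glo luminescence, read after 30 min at room temperature, in ARE-bla HepG2 wells. Compound exposure lasted 16 h at 37C/5% CO2, following a 5 h pre-incubation of the cells after plating.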

Assay [8] can be described thus: qHTS assay for small molecule activators of the heat shock response signaling pathway - cell viability counter screen (AID 743209). Further: nearly all actives have a fitted effect of over 50% in size. Summed up:
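Cytotoxicity counter screen run in the same wells as the heat-shock bla reporter assay: HeLa HSE-bla cells, 5 h compound exposure at 37 C, viability read by CellTiter-Glo luminescence.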

The nature of assay [9]: qHTS assay for small molecule activators of the heat shock response signaling pathway (AID 743210; active means well fitted activation curve with a large enough effect in the signal ratio in the repeat runs, with a control signal flat, not every such curve was filed as active; the % refers to the signal ratio;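 further: HeLa cells with beta-lactamase reporter driven by heat shock elements; series mostly up to about 63 µM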). Summed up: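 Activation of heat shock element-controlled beta-lactamase expression is measured in HeLa cells by LiveBLAzer FRET fluorescence, with compound exposure lasting 5 h at 37 C and substrate loading 2.5 h at room temperature.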
The target in assay [10] is Peroxisome proliferator-activated receptor delta (Homo sapiens) (UniProt Q03181). As to the kind of experiment: qHTS assay to identify small molecule agonists of the peroxisome proliferator-activated receptor delta (PPARd) signaling pathway (AID 743212; calls by dose curve). Summed up:
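Cells expressing a UAS-driven beta-lactamase reporter (PPARd-bla HEK293H) were given test compounds after a 5 h settle and kept at 37 C. Reporter activity was then measured as FRET fluorescence using LiveBLAzer B/G substrate.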

Assay [11] in a line: qHTS assay to identify small molecule antagonists of the peroxisome proliferator-activated receptor delta (PPARd) signaling pathway - cell viability counter screen (AID 743213). Further: nearly all actives have a fitted effect of over 50% in size. The gist of the method:
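In this counter screen, HEK293H cells carrying a UAS-beta-lactamase reporter are co-treated with test compounds and 300 nM L165041 (final) for 17 h at 37 C; cell viability is quantified by CellTiter-Glo luminescence.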

Assay [12] in a line: qHTS assay to identify small molecule agonists of the farnesoid-X-receptor (FXR) signaling pathway - cell viability counter screen (AID 743218). Further: nearly all actives have a fitted effect of over 45% in size. Summed up: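 Viability counter screen in the same wells: CellTiter-Glo luminescence, 30 min room-temperature incubation, measured after the beta-lactamase read. Cells were GeneBLAzer FXR-UAS-bla HEK 293T, compound-treated 16 h at 37C.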

A short description of assay [13]: qHTS assay to identify small molecule antagonists of the farnesoid-X-receptor (FXR) signaling pathway - cell viability counter screen (AID 743221; active means well fitted cell-killing curve with a large enough effect in the repeat runs, not every such curve was filed as active; further: nearly all actives have a fitted effect of over 50% in size). The gist of the method:
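Quantitative HTS of the Tox21 10K library run in parallel with the beta-lactamase reporter read. HEK 293T cells carrying a UAS-driven bla reporter got compound and 50 uM CDCA (final) for 16 h; ATP-based luminescence followed.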

Assay [14] deals with Vitamin D3 receptor (Homo sapiens) (UniProt P11473). As to the kind of experiment: qHTS assay to identify small molecule agonists of the vitamin D receptor (VDR) signaling pathway (AID 743222; calls by dose curve). The gist of the method: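 Agonist mode, beta-lactamase reporter: fluorescence from LiveBLAzer B/G FRET substrate (2 h, room temperature) read after 16 h compound treatment at 37 C of VDR-bla cells, which were pre-incubated 4 h after seeding.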
Chain of Vitamin D3 receptor (Homo sapiens) (P11473 whole entry, looked up): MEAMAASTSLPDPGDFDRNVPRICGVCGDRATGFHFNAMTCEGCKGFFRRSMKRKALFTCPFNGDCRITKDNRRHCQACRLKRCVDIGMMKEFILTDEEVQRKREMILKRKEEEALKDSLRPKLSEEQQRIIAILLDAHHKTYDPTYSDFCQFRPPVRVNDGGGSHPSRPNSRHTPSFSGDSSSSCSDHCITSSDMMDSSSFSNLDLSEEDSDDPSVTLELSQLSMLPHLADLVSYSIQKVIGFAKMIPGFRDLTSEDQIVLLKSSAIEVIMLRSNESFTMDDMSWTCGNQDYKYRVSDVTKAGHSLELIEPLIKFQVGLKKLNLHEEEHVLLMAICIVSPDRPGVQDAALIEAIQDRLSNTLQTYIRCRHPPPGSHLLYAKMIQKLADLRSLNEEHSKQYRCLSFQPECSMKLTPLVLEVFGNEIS

Assay [15] in a line: qHTS assay to identify small molecule agonists of the peroxisome proliferator-activated receptor delta (PPARd) signaling pathway - cell viability counter screen (AID 743211). Further: nearly all actives have a fitted effect of over 55% in size. Summed up: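 Viability of GeneBLAzer PPARd UAS-bla HEK293H cells was assessed after 17 h compound incubation at 37C, using CellTiter-Glo reagent added after the reporter read and luminescence recorded 30 min later.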

The target in assay [16] is Peroxisome proliferator-activated receptor delta (Homo sapiens) (UniProt Q03181). As to the kind of experiment: qHTS assay to identify small molecule antagonists of the peroxisome proliferator-activated receptor delta (PPARd) signaling pathway (AID 743215; active means well fitted inhibition curve with a large enough effect in the signal ratio in the repeat runs, not every such curve was filed as active; the % refers to the signal ratio;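 further: cells stimulated with agonist L165041 at 300 nM final during compound exposure; series mostly up to about 62 µM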). The gist of the method:
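Agonist L165041 (300 nM final) added with compound to PPARd-bla HEK293H UAS-bla reporter cells; 17 h incubation at 37 C. Read-out: LiveBLAzer FRET substrate, 2 h at room temperature, fluorescence intensity.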

Assay [17] concerns the target Bile acid receptor (Homo sapiens) (UniProt Q96RI1). As to the kind of experiment: qHTS assay to identify small molecule antagonists of the farnesoid-X-receptor (FXR) signaling pathway (AID 743217; active means well fitted inhibition curve with a large enough effect in the signal ratio in the repeat runs, not every such curve was filed as active; the % refers to the signal ratio). Summed up:
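Antagonist mode: chenodeoxycholic acid at 50 uM final stimulates a UAS-driven beta-lactamase reporter in HEK 293T FXR-bla cells during 16 h, 37C compound exposure. Read-out is FRET substrate fluorescence after 2 h at room temperature.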

For assay [18] the target is unchanged. As to the kind of experiment: qHTS assay to identify small molecule agonists of the farnesoid-X-receptor (FXR) signaling pathway (AID 743220; active means well fitted activation curve with a large enough effect in the signal ratio in the repeat runs, not every such curve was filed as active; the % refers to the signal ratio). The gist of the method: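 FXR-UAS-bla HEK 293T cells carrying a UAS-driven beta-lactamase reporter were plated for 5 h at 37C/5% CO2, then exposed to DMSO-dissolved Tox21 10K compounds for 16 h at 37C. A LiveBLAzer B/G FRET substrate was loaded for 2 h at room temperature before fluorescence reading.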

Assay [19] is described as follows: qHTS assay to identify small molecule antagonists of the peroxisome proliferator-activated receptor gamma (PPARg) signaling pathway - cell viability counter screen (AID 743194). Further: nearly all actives have a fitted effect of over 55% in size. The gist of the method: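 PPARg-UAS-bla HEK293H cells were plated, rested 5 h at 37 C, then treated with compounds plus rosiglitazone (50 nM final) for 17 h at 37 C; viability was then read by CellTiter-Glo luminescence after 30 min at room temperature.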

Assay [20] has as its target Vitamin D3 receptor (Homo sapiens) (UniProt P11473). As to the kind of experiment: qHTS assay to identify small molecule antagonists of the vitamin D receptor (VDR) signaling pathway (AID 743223; active means well fitted inhibition curve with a large enough effect in the signal ratio in the repeat runs, not every such curve was filed as active; the % refers to the signal ratio). The gist of the method:
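Fluorescence from LiveBLAzer B/G FRET substrate, read after 2 h at room temperature, reflects beta-lactamase reporter activity in VDR-bla cells treated 16 h at 37C with compounds and agonist 1alpha,25-dihydroxyvitamin D3 (3 nM final).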

Chain of Bile acid receptor (Homo sapiens) (Q96RI1 whole entry, looked up): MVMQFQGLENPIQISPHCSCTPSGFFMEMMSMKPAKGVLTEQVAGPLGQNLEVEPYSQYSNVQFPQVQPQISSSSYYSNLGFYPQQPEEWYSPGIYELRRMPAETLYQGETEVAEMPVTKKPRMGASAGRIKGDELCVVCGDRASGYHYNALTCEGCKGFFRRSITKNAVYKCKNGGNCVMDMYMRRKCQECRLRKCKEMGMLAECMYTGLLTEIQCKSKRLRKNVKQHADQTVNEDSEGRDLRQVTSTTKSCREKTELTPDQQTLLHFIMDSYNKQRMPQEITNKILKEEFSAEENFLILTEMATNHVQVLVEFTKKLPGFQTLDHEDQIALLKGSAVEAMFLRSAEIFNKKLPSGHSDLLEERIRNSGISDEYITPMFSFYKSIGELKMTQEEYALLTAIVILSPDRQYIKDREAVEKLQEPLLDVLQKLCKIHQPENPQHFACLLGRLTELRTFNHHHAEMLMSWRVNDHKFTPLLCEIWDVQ
Chain of Peroxisome proliferator-activated receptor delta (Homo sapiens) (Q03181 whole entry, looked up): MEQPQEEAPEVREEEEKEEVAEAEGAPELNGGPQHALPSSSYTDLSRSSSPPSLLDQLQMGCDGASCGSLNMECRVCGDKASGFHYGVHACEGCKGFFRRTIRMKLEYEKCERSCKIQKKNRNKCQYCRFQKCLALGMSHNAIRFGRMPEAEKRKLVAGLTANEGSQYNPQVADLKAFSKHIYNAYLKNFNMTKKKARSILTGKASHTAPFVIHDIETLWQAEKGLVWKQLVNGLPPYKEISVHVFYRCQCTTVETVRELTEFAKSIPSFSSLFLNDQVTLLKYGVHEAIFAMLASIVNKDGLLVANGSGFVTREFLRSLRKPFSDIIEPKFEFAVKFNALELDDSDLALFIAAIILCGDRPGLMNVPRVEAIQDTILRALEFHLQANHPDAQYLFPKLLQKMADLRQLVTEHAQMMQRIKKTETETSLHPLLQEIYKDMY
Chain of Peroxisome proliferator-activated receptor gamma (Homo sapiens) (P37231 whole entry, looked up): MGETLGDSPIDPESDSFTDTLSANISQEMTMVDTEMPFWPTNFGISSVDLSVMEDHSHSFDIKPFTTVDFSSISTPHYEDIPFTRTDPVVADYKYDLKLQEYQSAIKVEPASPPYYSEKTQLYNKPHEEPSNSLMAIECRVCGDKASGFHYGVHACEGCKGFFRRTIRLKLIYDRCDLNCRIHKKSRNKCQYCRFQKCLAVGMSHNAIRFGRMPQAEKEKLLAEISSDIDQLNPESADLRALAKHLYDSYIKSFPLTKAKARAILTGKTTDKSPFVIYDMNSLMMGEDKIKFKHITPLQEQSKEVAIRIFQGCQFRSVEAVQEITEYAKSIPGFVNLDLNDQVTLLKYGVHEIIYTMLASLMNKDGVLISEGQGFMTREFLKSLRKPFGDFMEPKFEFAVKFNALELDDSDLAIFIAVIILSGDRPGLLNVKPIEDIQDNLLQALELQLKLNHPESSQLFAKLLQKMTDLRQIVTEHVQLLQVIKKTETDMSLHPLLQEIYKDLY

Consider `Oc1ccccc1Cc1ccccc1O`, for which the Potency entry in assay [1], in [2], in [3] and in assay [12] was “inactive” in each case. The call in [4], in assay [7], in [8], in assay [9], in assay [10] and in [11] was inactive. The result in assay [13] and in assay [14] was inactive. Moreover, the Potency in [5] was 30.9 µM (active); in assay [6], 38.6 µM (active).

With `C=COCCOCCOC=C`, the Potency entry in [1], in assay [2], in assay [3], in [5] and in assay [12] was “inactive” throughout. Also, the outcome in [4], in assay [7], in assay [8], in [9], in assay [15] and in [10] was inactive. Besides, the outcome in assay [11], in assay [16], in assay [17], in assay [18], in assay [13] and in [14] was inactive.

With `CCCCCCCC[Si](OCC)(OCC)OCC`, the Potency result in [1], in [2], in assay [3] and in assay [6] was “inactive” in each case. Besides, the molecule was called inactive in assay [4], in assay [19], in assay [7], in [8], in assay [9] and in [15]. Besides, the result in assay [10], in assay [11], in assay [16], in assay [13], in [14] and in assay [20] was inactive.

Turning to `CCCOCCOCCOCCO`, the Potency result in assay [1], in assay [2], in assay [3], in assay [5] and in [6] was “inactive” throughout. In addition, the result in assay [4], in assay [8], in assay [9], in [15], in assay [10] and in [11] was inactive. Moreover, the molecule was called inactive in assay [16], in [17], in assay [18], in assay [13] and in assay [14].

Turning to `Cn1c(=O)c2c(ncn2CC2OCCO2)n(C)c1=O`, the Potency result in assay [1], in [2], in assay [3], in [6] and in assay [12] was “inactive” in each case. Besides, the result in assay [4], in [19], in [7], in [8], in [9] and in assay [15] was inactive. The call in assay [10], in assay [11], in assay [17], in [18] and in assay [13] was inactive.

With `FC(F)(F)c1ccc(Cl)cc1Cl`, the Potency entry in assay [1], in assay [2], in [3], in assay [6] and in assay [12] was “inactive” throughout. In addition, the molecule was classed as inactive in [4], in assay [19], in assay [7], in assay [8], in assay [9] and in assay [15]. Also, the molecule was classed as inactive in assay [11], in assay [13], in [14] and in assay [20].

As for `CC(=O)OC(C)c1ccccc1` (stereo unspecified), the Potency entry in [1], in assay [2], in [3], in assay [6] and in [12] was “inactive” each time. For the same molecule, the call in assay [4], in assay [19], in [7], in assay [8], in assay [9] and in [15] was inactive. The outcome in assay [13] and in [14] was inactive.

On to `O=c1cc(O)c(Cl)c[nH]1`, for which the Potency result in assay [1], in assay [2], in [3], in [5] and in assay [12] was “inactive” each time. In addition, the molecule was classed as inactive in assay [4], in assay [8], in assay [9], in [15], in [10] and in assay [11]. Moreover, the molecule was called inactive in [16], in assay [17], in [18], in assay [13], in [14] and in [20].

Consider `CC(C)COC(=O)CC(C(=O)OCC(C)C)S(=O)(=O)O` (stereo unspecified), for which the Potency result in [1], in assay [2], in assay [3], in assay [5] and in [12] was “inactive” each time. In addition, the molecule was called inactive in assay [4], in [8], in assay [9], in [15], in [10] and in assay [11]. In addition, the molecule was called inactive in assay [13] and in assay [14].

Consider `CCC(C)(C)C1CCC(=O)CC1`, for which the Potency entry in [1], in assay [2], in [3], in assay [6] and in [12] was “inactive” each time. Moreover, the call in assay [4], in assay [19], in assay [7], in assay [8], in assay [9] and in [15] was inactive. Moreover, the molecule was called inactive in assay [10], in [11], in assay [16], in assay [13], in [14] and in [20].

Consider `CCCCCCCCCCCCCCCC(=O)NCCO`, for which the Potency result in assay [1], in [2], in assay [3], in [5] and in assay [12] was “inactive” in each case. The call in assay [4], in assay [7], in [8], in assay [9], in assay [15] and in assay [10] was inactive. Besides, the result in assay [11], in assay [17], in assay [18], in [13], in [14] and in assay [20] was inactive.

With `CC(=O)Nc1ncc([N+](=O)[O-])s1`, the Potency result in assay [1], in assay [2], in assay [3] and in assay [5] was “inactive” each time. Moreover, the molecule was classed as inactive in assay [4], in assay [7], in assay [8], in [9], in [15] and in assay [10]. For the same molecule, the molecule was classed as inactive in assay [17], in [18], in assay [13] and in assay [14].

With `CCCCCCCCCCC`, the Potency entry in [1], in assay [2], in assay [3], in assay [5] and in [12] was “inactive” each time. For the same molecule, the outcome in [4], in assay [8], in assay [9], in [15], in [11] and in assay [13] was inactive.

Source of the values: PubChem BioAssay (Tox21).
